This is an account of results in PubChem BioAssay.

Molecules are shown by their SMILES. Activity calls are given as the source filed them.

Experiment [1] has as its system Plasmodium falciparum Sir2 (PF13_0152, Sir2A). In words: Plasmodium falciparum Sir2A binding compounds – biochemical, small-molecule microarray, 635 nm fluorescence, primary screen (AID 1098).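 Also: score merges spot fluorescence intensity with its signal-to-noise ratio.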 The settings on record: fluorescence 635 nm, higher = more signal.
Experiment [2] in a line: probe aDKK1 binding to arrayed compounds – biochemical, biotinylated probe, 635/667 nm fluorescence, primary screen (AID 1099).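 Also: score merges 667nm spot fluorescence with signal to noise across triplicate slides.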 The settings on record: small-molecule microarray, higher = more signal.
The nature of experiment [3]: probe aCHRDL2 binding to arrayed compounds – biochemical, biotinylated probe, 635/667 nm fluorescence, primary screen (AID 1100). The settings on record: small-molecule microarray, higher = more signal.
The nature of experiment [4]: change in splice reporter luminescence, either direction, cell-based, HEK293, spliceosome inhibition project, primary screen (AID 1101).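 Also: HEK293 cells carrying a splicing-competent luciferase reporter gene; test concentration not given here.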 Conditions: HEK293 splicing luciferase reporter, 24 h, higher = more signal, called active from +8 up or from −8 down. On the technique in general: In a reporter assay the amount or activity of a reporter protein is the signal.
The target in experiment [5] is Fibroblast growth factor 10 (Homo sapiens) (UniProt O15520). Put plainly: compounds binding fibroblast growth factor 10 – biochemical, small-molecule microarray, 635 nm fluorescence, primary screen (AID 1102). Conditions: FGF10 binding, fluorescence 635 nm, higher = more signal.
Sequence of Fibroblast growth factor 10 (Homo sapiens) (O15520 whole entry, looked up): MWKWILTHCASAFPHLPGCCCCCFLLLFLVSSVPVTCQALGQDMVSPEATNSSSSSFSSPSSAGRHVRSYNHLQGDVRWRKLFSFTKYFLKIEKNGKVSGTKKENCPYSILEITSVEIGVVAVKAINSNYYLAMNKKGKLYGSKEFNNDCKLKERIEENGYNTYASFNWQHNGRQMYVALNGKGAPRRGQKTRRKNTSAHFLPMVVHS
In experiment [6] the test system is glycogen synthase kinase-3 (GSK3A per assay name; protocol says GSK3B). In words: compounds binding glycogen synthase kinase-3 – biochemical, small-molecule microarray, 635 nm fluorescence, GSK3A, primary screen (AID 1103). Also: the record names both GSK3A and GSK3B. The settings on record: fluorescence 635 nm, higher = more signal.
Experiment [7] addresses Epidermal growth factor receptor (Homo sapiens) (UniProt P00533). Put plainly: compounds binding epidermal growth factor receptor – biochemical, small-molecule microarray, 635 nm fluorescence, primary screen (AID 1104).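 Also: score merges 667 nm emission intensity with spot signal to noise over triplicate slides.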 Conditions: EGFR binding, higher = more signal.
In experiment [8] the target is Follistatin-related protein 3 (Homo sapiens) (UniProt O95633). Put plainly: compounds binding follistatin-related protein 3 – biochemical, small-molecule microarray, 635 nm fluorescence, primary screen (AID 1105).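 Also: score merges emission near 667 nm and signal to noise per printed spot across three slides.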 Conditions: FSTL3 binding, higher = more signal.
Sequence of Follistatin-related protein 3 (Homo sapiens) (O95633 whole entry, looked up): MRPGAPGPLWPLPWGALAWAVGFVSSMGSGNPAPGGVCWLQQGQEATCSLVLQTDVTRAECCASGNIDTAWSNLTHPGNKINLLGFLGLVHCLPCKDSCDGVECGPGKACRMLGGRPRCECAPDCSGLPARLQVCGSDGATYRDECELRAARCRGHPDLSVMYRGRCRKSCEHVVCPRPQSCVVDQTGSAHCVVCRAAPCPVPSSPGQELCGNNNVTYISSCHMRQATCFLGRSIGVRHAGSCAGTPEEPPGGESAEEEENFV
The target in experiment [9] is Dickkopf-related protein 1 (Homo sapiens) (UniProt O94907). Put plainly: small molecules binding DKK1 protein – biochemical, small-molecule microarray, 635 nm fluorescence scan, primary screen (AID 1106).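 Also: score merges emission near 667 nm with signal to noise over three replicate slides.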 The settings on record: higher = more signal.
Sequence of Dickkopf-related protein 1 (Homo sapiens) (O94907 whole entry, looked up): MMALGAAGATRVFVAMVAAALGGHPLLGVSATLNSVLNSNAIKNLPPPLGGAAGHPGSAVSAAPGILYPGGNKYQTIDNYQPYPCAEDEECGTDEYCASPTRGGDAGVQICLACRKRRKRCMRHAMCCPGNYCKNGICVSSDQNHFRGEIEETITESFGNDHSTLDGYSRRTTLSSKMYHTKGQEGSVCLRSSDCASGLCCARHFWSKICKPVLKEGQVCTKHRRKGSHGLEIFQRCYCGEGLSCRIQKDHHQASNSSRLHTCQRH
For experiment [10], the system named is Inhibin beta A chain (activin A). Put plainly: small molecules binding activin A – biochemical, small-molecule microarray, 635 nm fluorescence scan, primary screen (AID 1107).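 Also: mouse activin A protein probed at 4.33 µg/mL on printed slides; score merges bound-protein fluorescence near 667 nm with spot signal-to-noise.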 Conditions: INHBA, higher = more signal.
In experiment [11] the test system is Human papillomavirus type 1a protein E7 (residues 44-93). In words: small molecules binding HPV E7 44-93 – biochemical, small-molecule microarray, residues 44-93, 635 nm fluorescence, primary screen (AID 1108).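 Also: E7 fragment applied at 1 µg/mL in TBST for 1 h at 4 C; score combines spot fluorescence with its signal to noise ratio.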 Conditions: fluorescence 635 nm, higher = more signal.
The nature of experiment [12]: hepatitis C replication reporter changes, two-sided – Huh7 cells, luciferase reporter, HCV replication inhibitor project, primary screen (AID 1109).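 Also: huh7 hepatoma cells harbouring a luciferase neomycin HCV replicon reporter; luciferase luminescence as measure of HCV replicon replication; test concentration not given here.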 The settings on record: Huh7 HCV replicon luciferase reporter, 48 h; higher = more signal.
Experiment [13] deals with Left-right determination factor 2 (Homo sapiens) (UniProt O00292). In words: small molecules binding LEFTY2 protein – biochemical, small-molecule microarray, 635 nm fluorescence scan, primary screen (AID 1110). Conditions: higher = more signal.
Sequence of Left-right determination factor 2 (Homo sapiens) (O00292 whole entry, looked up): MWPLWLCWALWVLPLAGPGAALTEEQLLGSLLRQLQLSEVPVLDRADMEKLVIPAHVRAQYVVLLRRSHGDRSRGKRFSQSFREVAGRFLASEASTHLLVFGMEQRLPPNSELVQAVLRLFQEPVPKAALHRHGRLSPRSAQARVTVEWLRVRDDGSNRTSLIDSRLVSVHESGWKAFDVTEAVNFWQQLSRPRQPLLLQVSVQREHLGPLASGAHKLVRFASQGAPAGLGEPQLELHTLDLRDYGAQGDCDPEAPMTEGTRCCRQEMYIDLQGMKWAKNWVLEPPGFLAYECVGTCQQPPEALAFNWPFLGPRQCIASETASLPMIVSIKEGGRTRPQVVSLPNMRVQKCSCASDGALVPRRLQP
Experiment [14] has as its target Calmodulin-1 (Homo sapiens) (UniProt P0DP23). In words: small molecules binding calmodulin-1 with EGTA – biochemical, small-molecule microarray, Cy5-labelled CALM1, profiling panel (AID 1111).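 Also: labelled calmodulin applied in Tris saline Tween buffer holding calcium plus EGTA and DTT.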 Conditions: Cy5-CALM1 binding fluorescence, higher = more signal.
Experiment [15] shares this target. In words: small molecules binding Ca-loaded calmodulin-1 – biochemical, small-molecule microarray, Cy5-labelled CALM1, plus calcium, artefact control for SMM control-protein annotation, profiling panel (AID 1112).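 Also: score merges spot fluorescence with signal to noise from triplicate slides.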 The settings on record: Cy5-CALM1 binding fluorescence, higher = more signal.
Experiment [16] can be described thus: probe aWnt5a binding to arrayed compounds – biochemical, biotinylated probe, 635/667 nm fluorescence, primary screen (AID 1113).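 Also: score merges 667 nm fluorescence intensity with signal-to-noise per printed feature.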 Conditions: small-molecule microarray, higher = more signal.
The nature of experiment [17]: probe aShh binding to arrayed compounds – biochemical, biotinylated probe, 635/667 nm fluorescence, primary screen (AID 1114).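 Also: probe is biotin-labelled aShh protein from a stem cell growth factor screen; measures binding of labelled protein to compounds printed on the slide; score merges feature fluorescence at 667 nm with signal-to-noise.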 Conditions: small-molecule microarray, higher = more signal.
Experiment [18] in a line: probe aNog binding to arrayed compounds – biochemical, biotinylated probe, 635/667 nm fluorescence, primary screen (AID 1115).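 Also: probe is biotinylated aNog protein used at 0.15 µg/mL for 1 h at 4 C; z-score combines 667 nm fluorescence of each spot with its signal to noise.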 The settings on record: small-molecule microarray, higher = more signal.
Experiment [19] concerns the target Torsin-1A-interacting protein 1 (Homo sapiens) (UniProt Q5JTV8). In words: compound microarray binding of lysate hLAP1 – cell lysate, small-molecule microarray, COS7 lysate, 635/667 nm fluorescence, primary screen (AID 1116). The settings on record: 635 nm fluorescence, higher = more signal.
The target in experiment [20] is Alpha-bungarotoxin (Bungarus multicinctus) (UniProt P60615). In words: compounds binding labelled alpha-BTX control protein – biochemical, small-molecule microarray, Alexa647 label, 635/667 nm fluorescence, artefact control for SMM control protein annotation, profiling panel (AID 1117). Conditions: alpha-BTX-A647 binding fluorescence, higher = more signal.
Sequence of Alpha-bungarotoxin (Bungarus multicinctus) (P60615 whole entry, looked up): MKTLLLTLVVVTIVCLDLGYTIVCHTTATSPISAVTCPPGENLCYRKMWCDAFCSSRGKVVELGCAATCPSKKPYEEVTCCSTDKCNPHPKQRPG

Sequence of Epidermal growth factor receptor (Homo sapiens) (P00533 whole entry, looked up): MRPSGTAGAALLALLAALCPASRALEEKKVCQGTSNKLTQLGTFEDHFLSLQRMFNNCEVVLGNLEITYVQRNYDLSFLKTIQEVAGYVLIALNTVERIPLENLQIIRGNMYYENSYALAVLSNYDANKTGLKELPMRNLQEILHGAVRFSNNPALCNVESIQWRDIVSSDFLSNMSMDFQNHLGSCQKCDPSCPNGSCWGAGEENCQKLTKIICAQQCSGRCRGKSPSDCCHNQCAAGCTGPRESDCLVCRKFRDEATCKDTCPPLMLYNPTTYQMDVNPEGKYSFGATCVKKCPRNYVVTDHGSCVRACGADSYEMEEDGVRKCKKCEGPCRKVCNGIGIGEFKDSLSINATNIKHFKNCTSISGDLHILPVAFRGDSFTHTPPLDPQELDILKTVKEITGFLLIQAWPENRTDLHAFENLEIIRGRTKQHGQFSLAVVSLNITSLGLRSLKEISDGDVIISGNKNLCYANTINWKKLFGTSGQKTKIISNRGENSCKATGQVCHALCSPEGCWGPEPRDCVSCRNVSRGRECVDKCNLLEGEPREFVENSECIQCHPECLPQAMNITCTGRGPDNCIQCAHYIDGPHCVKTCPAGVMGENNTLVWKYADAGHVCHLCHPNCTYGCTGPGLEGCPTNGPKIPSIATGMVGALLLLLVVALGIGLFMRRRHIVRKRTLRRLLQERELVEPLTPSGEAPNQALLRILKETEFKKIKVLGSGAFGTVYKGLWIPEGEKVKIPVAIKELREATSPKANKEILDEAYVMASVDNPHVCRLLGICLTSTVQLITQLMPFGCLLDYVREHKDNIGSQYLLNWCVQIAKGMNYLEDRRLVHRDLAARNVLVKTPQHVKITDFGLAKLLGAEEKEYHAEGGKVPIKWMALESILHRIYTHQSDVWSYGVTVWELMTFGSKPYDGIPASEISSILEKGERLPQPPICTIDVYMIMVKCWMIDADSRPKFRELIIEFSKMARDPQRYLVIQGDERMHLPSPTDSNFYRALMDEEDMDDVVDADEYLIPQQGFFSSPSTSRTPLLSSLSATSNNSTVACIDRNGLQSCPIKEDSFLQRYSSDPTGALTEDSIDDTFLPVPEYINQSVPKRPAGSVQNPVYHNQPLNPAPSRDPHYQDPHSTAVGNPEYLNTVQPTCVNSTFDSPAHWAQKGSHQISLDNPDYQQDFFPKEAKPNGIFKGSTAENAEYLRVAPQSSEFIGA
Sequence of Torsin-1A-interacting protein 1 (Homo sapiens) (Q5JTV8 whole entry, looked up): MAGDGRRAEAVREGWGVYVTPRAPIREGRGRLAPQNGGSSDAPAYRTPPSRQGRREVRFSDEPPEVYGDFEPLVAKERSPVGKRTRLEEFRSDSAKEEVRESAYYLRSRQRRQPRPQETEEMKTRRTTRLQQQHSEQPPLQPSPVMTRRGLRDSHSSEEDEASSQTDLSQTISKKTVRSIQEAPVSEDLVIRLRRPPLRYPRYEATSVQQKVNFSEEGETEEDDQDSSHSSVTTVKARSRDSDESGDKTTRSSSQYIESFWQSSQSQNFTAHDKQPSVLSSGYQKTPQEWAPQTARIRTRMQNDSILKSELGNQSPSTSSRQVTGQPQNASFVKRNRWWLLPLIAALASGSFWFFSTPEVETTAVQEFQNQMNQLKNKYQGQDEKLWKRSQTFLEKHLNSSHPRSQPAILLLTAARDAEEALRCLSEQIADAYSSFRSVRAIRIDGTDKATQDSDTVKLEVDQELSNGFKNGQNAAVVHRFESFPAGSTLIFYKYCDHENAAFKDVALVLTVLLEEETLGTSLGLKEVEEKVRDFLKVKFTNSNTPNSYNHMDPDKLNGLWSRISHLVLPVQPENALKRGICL

For the compound `COc1ccc(-c2ccc3c(n2)CCCN3CC(O)CN2CCCc3nc(C)c(C)cc32)cc1` (stereo not given), the composite z-score is 0.879 in [1]; 0.323 in experiment [2]; 0.386 in [3]; 0.817 in experiment [5]; 0.871 in experiment [6]; 0.691 in [7]. For the same compound, the composite z-score was determined as 0.995 in [8]; 1.39 in experiment [9]; 1.6 in experiment [10]; 1.02 in experiment [11]; 0.728 in experiment [13]; 0.0025 in experiment [14]. Moreover, the composite z-score is -0.636 in experiment [15]; 0.459 in experiment [16]; 0.699 in [17]; 0.667 in [18]; 0.833 in [19]; 2.05 in experiment [20]. Also, the z-score was -0.155 (inactive) in experiment [4] and -0.578 in [12].
Take `COC(=O)[C@@]1(Cc2ccc(OC)cc2)[C@H]2c3cc(C(=O)N4CCCC4)n(Cc4cc(F)c(F)c(F)c4)c3C[C@H]2CN1C(=O)c1ccccc1`: the composite z-score in experiment [1] was found to be 1.08; in experiment [2], 2.47; in experiment [3], 1.59; in experiment [5], 1.15; in experiment [6], 1.3; in experiment [7], 1.12. Moreover, the composite z-score in experiment [8] is 1.32; in experiment [9], -0.279; in [10] it was 0.835; in experiment [11], 1.37; in experiment [13] it was 0.342; in [14] it was 2.69. In addition, the composite z-score in experiment [15] came to 1.59; in experiment [16] it was 1.11; in [17] it was 2.22; in experiment [18], 1.07; in experiment [19], 1.52; in [20], 2.06. The values for the z-score in experiment [4] and in [12] were -1.28 (inactive) and 0.323, respectively.
For the compound `COc1ccc([Si](C)(C)[C@@H]2[C@@H](CCO)O[C@]3(C(=O)N(Cc4ccc(NC(C)=O)cc4)c4ccccc43)[C@H]2C)cc1`, the composite z-score in experiment [1] was 1.23; in experiment [2] it was -0.173; in experiment [3] it was 0.0018; in [5], 0.779; in experiment [6], 1.28; in experiment [7], 1.28. Also, the composite z-score was 0.951 in experiment [8]; -0.0026 in experiment [9]; 0.387 in experiment [10]; 1.43 in experiment [11]; 0.621 in experiment [13]; 1.07 in [14]. In addition, the composite z-score in experiment [15] was 0.521; in experiment [16], 0.0136; in [17], 0.441; in experiment [18], 0.715; in experiment [19], 0.802; in experiment [20], 1.21. Moreover, the z-score was -2.27 (inactive) in [4] and -5.21 in experiment [12].
For the compound `C=C(/C(=C/C[C@H](OC(C)=O)c1ccc(OCCO)cc1)c1cnc2ccccc2c1)C(C)C`, the composite z-score was 0.659 in experiment [1]; -0.523 in [2]; -0.611 in [3]; 1.49 in [5]; 0.939 in experiment [6]; 0.333 in experiment [7]. Further, the composite z-score in [8] was found to be 1.48; in experiment [9], 0.658; in experiment [10], 1.64; in experiment [11], 1.41; in [13] it was 1.06; in experiment [14], 0.295. For the same compound, the composite z-score in [15] is -0.184; in experiment [16], 0.117; in [17] it was -0.0917; in experiment [18], -0.243; in [19], 0.782; in [20], 0.911. For the same compound, the results for the z-score in [4] and in experiment [12] were -0.494 (inactive) and -1.38, respectively.
As to `O=C1[C@H]2[C@H]3[C@H](O)[C@H](O)CC(=NO[C@@H]4O[C@H](CO)[C@@H](O)[C@H](O)[C@H]4O)[C@@H]3CC[C@H]2C(=O)N1Cc1ccc2c(c1)OCO2`, the composite z-score was 0.456 in experiment [1]; -0.174 in [2]; -0.576 in experiment [3]; 0.422 in [5]; 0.708 in experiment [6]; 0.4 in experiment [7]. The composite z-score in experiment [8] was 0.521; in [9], 0.921; in experiment [10], -0.292; in experiment [11] it was 1.13; in experiment [13], 0.387; in experiment [14], 0.0102. In addition, the composite z-score is -0.566 in experiment [15]; -0.0519 in [16]; -0.403 in experiment [17]; -0.244 in experiment [18]; 0.715 in experiment [19]; 0.378 in [20]. For the same compound, the values for the z-score in [4] and in experiment [12] were 0.0977 (inactive) and 0.363, respectively.
Turning to `CC(C)[Si]1(C(C)C)O[C@@H](c2ccccc2)c2cc(C3CC3)nc(-c3ccccc3)c21`, the composite z-score is -0.792 in [1]; -0.276 in experiment [2]; -0.0652 in experiment [3]; -0.0733 in [5]; -0.248 in experiment [6]; -0.337 in experiment [7]. Moreover, the composite z-score was -0.349 in experiment [8]; -0.568 in [9]; -1.07 in [10]; 0.503 in experiment [11]; -0.953 in [13]; -0.0471 in experiment [14]. Also, the composite z-score was -0.239 in experiment [15]; -0.126 in experiment [16]; -0.221 in [17]; -0.368 in experiment [18]; -0.509 in experiment [19]; 0.181 in [20]. Besides, the z-score in [4] is -0.613 (inactive); in [12] it was -0.587.
